VACV mCherry inh: vaccinia inhibition (mCherry reporter); Vaccinia virus mCherry reporter infection, fluorescence; Potency, µM (top dose mostly 36.5 µM), actives largely listed as inhibitors; hit rate 0.63% among 310,000; AID 720579; calls by dose curve; tested in A549 cells; also: nearly all actives have a fitted effect of over 35% in size
Vaccinia Venus: vaccinia inhibition (Venus reporter) | hit rate 0.46% among 330,000 | Vaccinia virus Venus reporter expression, fluorescence | Potency, µM (doses to about 36.5 µM), usual class: inhibitors; calls by dose curve; tested in A549 cells; also: nearly all actives have a fitted effect of over 30% in size
FMDV inh: antivirals against foot and mouth disease virus | FMDV antiviral cell-based qHTS | Potency, µM (titrated, usually from 57.9 µM), actives largely listed as inhibitors | hit rate 1.2% among 410,000 | AID 1159524; calls by dose curve; tested in HEK293T cells; also: read-out not given here; nearly all actives have a fitted effect of over 45% in size
LASV entry inh: inhibitors of Lassa virus binding or cell entry; Lassa virus pseudotype entry inhibition, cell reporter; Potency, µM (highest dose often 37.9 µM), actives largely listed as inhibitors; hit rate 1.2% among 300,000; calls by dose curve; tested in HEK293 cells; also: nearly all actives have a fitted effect of over 50% in size
HCMV antiviral: human cytomegalovirus inhibition | HFF cells, HCMV-luciferase reporter, 72 h; active compounds read low | activity change, negative = inhibition, % at 57.5 µM | hit rate 4.5% among 410,000 | AID 1259415; in the data active = activity change below about -60%; inconclusive = no clear call, values can overlap the other calls; inactive = above about -39%
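HFF cells seeded 16 h at 37C, treated with compounds, infected with luciferase-reporter HCMV at MOI 1 PFU/cell; luciferase read at 72 h post infection, normalized to buffer-only and Salinomycin controls.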
Marburg entry inh: blocks Marburg virus binding to or entry into cells | Marburg virus pseudotyped entry inhibition, cell reporter | Potency, µM (top dose mostly 37.8 µM), actives largely listed as inhibitors | hit rate 1.8% among 300,000; calls by dose curve; tested in HEK293 cells
Large screens that a line does not name were inactive; ! = a repeat was not active. A selection: hits, their analogues and other compounds. The true share with any hit is near 6.5%.

COc1ccc(N2CCN(C(=O)c3nn(-c4ccc(C)cc4)c(=O)n(C)c3=O)CC2)cc1	LASV entry inh inconclusive (no result: Marburg entry inh)
Cc1ccc(C(=O)NCC(=O)OCC(=O)c2ccc3ccccc3c2)cc1	none (no result: FMDV inh, LASV entry inh, HCMV antiviral, Marburg entry inh)
COc1ccc(C(=O)C2CCCN(Cc3cccc(C)n3)C2)c(OC)c1 (configuration not stated)	LASV entry inh inconclusive, Marburg entry inh inconclusive
COC(=O)c1ccccc1-c1cc(C)cc2c1OC(CNC(=O)c1occc1C)C2 (configuration not stated)	none (no result: LASV entry inh, HCMV antiviral, Marburg entry inh)
O=C(NC1CCCC1)C(c1ccccc1)N(C(=O)c1ccco1)C1CCCC1 (configuration not stated)	HCMV antiviral -78 (no result: FMDV inh)
COc1ccc(OCC(=O)Nc2cccc3ncccc23)cc1	FMDV inh inconclusive (no result: VACV mCherry inh)
Cc1cc(C(=O)COC(=O)CC2Sc3ccccc3NC2=O)c(C)n1-c1cccc(C(F)(F)F)c1 (configuration not stated)	HCMV antiviral inconclusive
CC(=O)OCC1OC(OC2C[C@]3(C)C(CC(O)C4C([C@](C)(CCC=C(C)C)OC5OC(CO)C(O)C(O)C5O)CC[C@]43C)[C@@]3(C)CCC(O)C(C)(C)C23)C(O[C@@H]2OC(C)C(O)C(O)C2O)C(O)C1O (some centres not stated)	none (no result: LASV entry inh, HCMV antiviral, Marburg entry inh)
CC(C)(C)NC(=O)C(c1ccc(F)cc1)N(Cc1cccs1)C(=O)c1ccc(CN2CCOCC2)o1 (configuration not stated)	Marburg entry inh 2.8µM
CCCN(CCC)CCCNC(=S)Nc1ccc2nc(N3CCCC3)cc(C)c2c1	HCMV antiviral -81 (no result: VACV mCherry inh, Vaccinia Venus, LASV entry inh, Marburg entry inh)
CC(NC(=O)c1ccc(Cl)cc1Cl)C(c1ccccc1)N1CCOCC1 (configuration not stated)	HCMV antiviral -66
Cc1cc(N2CCN(C(=O)c3ccco3)CC2)n2nc(-c3cccc(F)c3)cc2n1	FMDV inh inconclusive, HCMV antiviral -63, Marburg entry inh inconclusive (no result: VACV mCherry inh, Vaccinia Venus)
Cc1ccc2c(c1)/C(=C/c1ccccc1F)C(=O)N2	none (no result: LASV entry inh, Marburg entry inh)
C=CC(=O)NCCCc1cc(C(C)(C)C)c(O)c(C(C)(C)C)c1	VACV mCherry inh inconclusive, Vaccinia Venus inconclusive, LASV entry inh inconclusive, HCMV antiviral -95.9
Cc1ccccc1CN1[C@H](C)[C@H](c2ccccc2)OCCS1(=O)=O	none (no result: FMDV inh, LASV entry inh, HCMV antiviral, Marburg entry inh)
Cc1cc(C)nc(N2CCC(C(=O)NCc3cccs3)CC2)n1	HCMV antiviral -93
Cc1csc(C(C)N(C)C(=O)c2cnn(-c3nccc(-c4cc(C)sc4C)n3)c2C)n1 (configuration not stated)	none (no result: LASV entry inh, HCMV antiviral, Marburg entry inh)
COc1ccc(N2CCN(C3C(=O)c4ccccc4N3C(C)=O)CC2)cc1 (configuration not stated)	none (no result: Marburg entry inh)
CCOc1ccc2nc(N3CCCC(C(=O)Nc4ccccc4CC)C3)sc2c1 (configuration not stated)	none (no result: LASV entry inh)
CCC(=O)Nc1ccc(NC(=O)c2ccccn2)cn1	LASV entry inh 10µM, Marburg entry inh inconclusive
CCn1c(CCNC(=O)c2ccc(OC)cc2)nnc1SCc1ccc(Cl)c(Cl)c1	VACV mCherry inh inconclusive, Vaccinia Venus inconclusive, FMDV inh inconclusive, LASV entry inh inconclusive, HCMV antiviral -60.3, Marburg entry inh inconclusive
COc1ccc2c(c1)OC(C)CN(CCNC(=O)c1ccc(-n3cccn3)cc1)C2 (configuration not stated)	none (no result: LASV entry inh, HCMV antiviral, Marburg entry inh)
CCOC(=O)c1c(NC(=O)c2noc3c2CC(C(C)(C)C)CC3)sc2c1CCCC2 (configuration not stated)	none
CCCCc1c(-c2ccccc2OC)ncn1C1CCCC1	HCMV antiviral -94 (no result: LASV entry inh, Marburg entry inh)
C/C(=N\NC(=O)C(C)n1nc(C)c([N+](=O)[O-])c1C)c1ccccc1O (configuration not stated)	VACV mCherry inh inconclusive, Vaccinia Venus inconclusive, LASV entry inh 13µM, HCMV antiviral -101, Marburg entry inh 9.2µM
Cc1ccc(-c2sc(C(=O)Nc3ccc(Br)cc3)cc2CC(=O)O)cc1	none
O=C1Nc2ccc(F)cc2C12SCCS2	LASV entry inh inconclusive, HCMV antiviral -107
Cc1ccc(-c2nn(CC(=O)NCc3cc(-c4nn(C)c(=O)c5ccccc45)ccc3C)c(=O)c3ccccc23)cc1	VACV mCherry inh inconclusive, Vaccinia Venus inconclusive, FMDV inh 16µM, LASV entry inh inconclusive, HCMV antiviral -95, Marburg entry inh 3.2µM!
CC(C)OC(=O)CSc1nnc2c(n1)[nH]c1ccc(F)cc12	FMDV inh inconclusive, LASV entry inh inconclusive, HCMV antiviral -88 (no result: VACV mCherry inh, Vaccinia Venus)
O=C(c1ccc(Cl)cc1)N1CCc2c([nH]c3ccccc23)C1C(F)(F)F (configuration not stated)	LASV entry inh inconclusive, HCMV antiviral inconclusive, Marburg entry inh 11µM
Cc1ccccc1OCc1nnc(SCc2cc(=O)c3cc(F)ccc3[nH]2)n1C	FMDV inh inconclusive, HCMV antiviral -62 (no result: Marburg entry inh)
O=C(N/N=C/c1cc([N+](=O)[O-])ccc1Cl)c1cc(-c2ccccc2)nc2ccccc12	FMDV inh inconclusive (no result: VACV mCherry inh, Vaccinia Venus, LASV entry inh, Marburg entry inh)
Cc1ccc(NC(=O)CSc2nc3nccnc3c(=O)n2CCc2c[nH]c3ccccc23)cc1	none (no result: Marburg entry inh)
O=c1[nH]c(=O)n(Cc2ccco2)c2c1C(C(F)(F)F)(C(F)(F)F)N=C(c1ccc(F)cc1)N2	FMDV inh 4.5µM, LASV entry inh inconclusive, Marburg entry inh inconclusive (no result: VACV mCherry inh, Vaccinia Venus)
CC[C@@]1(c2ccccc2)C(=O)N(C(=O)OC)N1C(=O)OC	none (no result: LASV entry inh, Marburg entry inh)
O=C(CCl)NC(=O)NC12CC3CC(CC(C3)C1)C2	FMDV inh inconclusive, LASV entry inh inconclusive, HCMV antiviral -99.2, Marburg entry inh inconclusive
CC(C)C[C@@H]1NC(=O)[C@H](C(C)C)NC(=O)c2cc([N+](=O)[O-])cc(I)c2NCC[C@@H](C(N)=O)NC1=O	none (no result: HCMV antiviral)
CCc1ccc(C2N=C(N)Nc3nc4ccccc4n32)cc1 (configuration not stated)	LASV entry inh inconclusive, HCMV antiviral -67
Cc1ccc(C)c(Cn2nnc(C(=O)NCc3ccccc3)c2N)c1	Marburg entry inh inconclusive
Cc1cc(C)nc(N2C(=O)CC(Cc3ccc(Cl)cc3)C2=O)n1 (configuration not stated)	HCMV antiviral -101
CC(C)(C)c1ccc(/C=C/C(=O)NC2=NCCS2)cc1	LASV entry inh 14µM (no result: VACV mCherry inh)
O=C1C2C3C=CC(CC3)C2C(=O)N1c1ccccc1 (configuration not stated)	none (no result: VACV mCherry inh, Vaccinia Venus, LASV entry inh, Marburg entry inh)
Cc1cc2c(cc1C)NC(CC(=O)Nc1ccccc1)C(=O)N2 (configuration not stated)	LASV entry inh inconclusive, HCMV antiviral -100
O=C(c1cn[nH]c1)N1CCc2c([nH]c3ccccc23)C1c1c(F)cccc1Cl (configuration not stated)	VACV mCherry inh 10µM, LASV entry inh inconclusive, Marburg entry inh inconclusive
CC1Cc2cc(S(=O)(=O)N3CCC(C(=O)NCc4ccco4)CC3)ccc2N1C(=O)C1CCC1 (configuration not stated)	LASV entry inh inconclusive, HCMV antiviral inconclusive, Marburg entry inh 13µM
Cc1cc2nc(CCN(C(=S)NCC3CCCO3)C3CCCC3)[nH]c2cc1C (configuration not stated)	HCMV antiviral -63 (no result: VACV mCherry inh, Vaccinia Venus, LASV entry inh, Marburg entry inh)
CS(=O)(=O)N1CCCc2cc(C(=O)Nc3cccc(C(F)(F)F)c3)ccc21	FMDV inh 25µM, LASV entry inh inconclusive, HCMV antiviral inconclusive

Source: PubChem
